Active and inactive are the calls of the source. How the source made its calls: active means hit-call score of the fitted dose curve at least 0.9, where 1 is the maximum; inactive means score below 0.9.
read-out: CD90, THY1 (gene 7070); assay: BSK_BF4T_CD90: BioMAP Diversity Plus: BF4T Assay for CD90 Biomarker Activity (AID 2284262); settings: primary human bronchial epithelial cells with fibroblasts
Protocol: BSK_BF4T is a cell-based, multiplexed-readout assay that uses bronchial epithelial cells and dermal fibroblasts, a human vascular primary cell, with measurements taken at 24 hours after chemical dosing in a microplate: 96-well plate.BSK_BF4T_CD90 is an assay component measured in the BSK_BF4T assay. It measures CD90 antibody related to regulation of gene expression using ELISA technology.Data from the assay component BSK_BF4T_CD90 was analyzed at the endpoint, BSK_BF4T_CD90, in the positive analysis fitting direction relative to DMSO as the negative control and baseline of activity. Using a type of binding reporter, gain or loss-of-signal activity can be used to understand protein changes. To generalize the intended target to other relatable targets, this assay endpoint is annotated to the 'cytokine' intended target family, where the subfamily is 'inflammatory factor'.
The levels of cell surface (or secreted, indicated by the prefix "s") biomarker endpoints were measured by ELISA. Overt cytotoxicity to cells in confluent adherent cultures (all systems other than the BT system) was assessed by measuring total protein levels using sulforhodamine B (SRB) staining in parallel cultures at the time of biomarker measurements, indicated as SRB endpoints. For proliferation assays for adherent cell types, individual cell types are cultured at sub-confluence and relative cell numbers quantified by SRB staining at time points optimized for each system (48 h: 3C and CASM3C systems; 72 h: BT and HDF3CGF systems; 96 h: SAg system). SRB was performed by staining cells with 0.1% SRB after fixation with 10% TCA and reading wells at 560 nm.Viability and proliferation of PBMC (T cells) was quantified by Alamar Blue reduction for the SAg and BT systems. For PBMC viability (referred to as PBMC Cytotoxicity within the assay endpoint names), cells were plated (75,000/well in a 96-well plate) and then chemical samples added for 1 h before addition of activators, SEB and TSST-1 (20 ng/mL final concentration each). Cells were incubated for 90 h. Then, Alamar Blue (20 uL/well) (Invitrogen, Cat DAL1100) was added for 6 h, and the plates were read with a fluorescence microplate reader at 546/580 nm (excitation/emission). For PBMC proliferation, cells were plated and activated as above but incubated for only 16 h prior to addition of Alamar Blue. Plates were read after 6 h.

| SMILES | outcome |
| --- | --- |
| O=C(O)C(F)(F)OC(F)(F)C(F)(F)OC(F)(F)F | inactive |
| C=CC(=O)OCC(F)(F)C(F)F | inactive |
| O=C(O)C=CC(F)(C(F)(F)F)C(F)(F)F | inactive |
| O=C(O)C(F)(OC(F)(F)C(F)(F)C(F)(F)F)C(F)(F)F (centres undefined) | inactive |
| CC(O)C(F)(F)C(F)(F)F (centres undefined) | inactive |
| O=C(O)C(F)(F)C(F)(F)C(=O)O | inactive |
| FC(F)(F)C(F)(C(F)(F)F)C(F)(F)C(F)(F)CC1CO1 (centres undefined) | inactive |
| NC(=O)C(F)(F)C(F)(F)F | inactive |
| O=C(O)C(F)(F)OC(F)(F)C(F)(F)OC(F)(F)C(=O)O | inactive |
| COC(=O)C(F)(F)C(F)(F)OC(F)(C(F)(F)F)C(F)(F)OC(F)=C(F)F (centres undefined) | inactive |
| OCC(F)(F)OC(F)(F)C(F)(F)OC(F)(F)C(F)(F)OC(F)(F)F | inactive |
| O=S(=O)(F)C(F)(F)C(F)(F)C(F)(F)C(F)(F)C(F)(F)C(F)(F)C(F)(F)C(F)(F)F | inactive |
| OCC(F)(F)OC(F)(F)C(F)(F)OC(F)(F)C(F)(F)OC(F)(F)CO | inactive |
| OCC(F)(F)OC(F)(F)C(F)(F)OC(F)(F)CO | inactive |

From PubChem BioAssay (EPA / NIEHS)
